These results are taken from the supplement of paper PMC13392028.

The test relates to PfIESI-1 RRM domain (Plasmodium falciparum ortholog aa 875-1232, GST fusion). As to the kind of experiment: RBNS R-value (6-mer enrichment in protein-bound RNA vs input library) (ratio); higher = stronger binding preference; the methods of the paper give 50 / 100 / 500 nM protein instead. The protocol: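 RNA Bind-n-Seq: recombinant GST-tagged IESI-1 RRM domain was incubated at room temperature with a random 40-nt in vitro transcribed RNA library at 250, 500 or 1000 nM protein. Bound RNA was pulled down on glutathione beads and sequenced. R-value is the enrichment of each 6-mer in the bound RNA relative to the input library. Each 6-mer sits inside the random 40-mer context, not as an isolated oligo. Values are replicate 1 only.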

Whole data set: some 4,100 sequences, median “RBNS R-value (6-mer enrichment in protein-bound RNA vs input library)” near 0.99, cut for the highest 2% near 1.4. This excerpt belongs to a sample that is enriched for the highest values.

For CAGUAA, the “RBNS R-value” (protein concentration: 250 nM) is 0.864, the “RBNS R-value” (protein concentration: 500 nM) was 0.913 and the “RBNS R-value” (protein concentration: 1000 nM) came out at 0.866.

As for UAAUGA, the “RBNS R-value” worked out at 1.05 (protein concentration: 250 nM), 1.2 (protein concentration: 500 nM) and 1.03 (protein concentration: 1000 nM).

CCGGGU: the “RBNS R-value” was 1.19 (protein concentration: 250 nM), 1.08 (protein concentration: 500 nM) and 1.17 (protein concentration: 1000 nM).

As to UAUUCU, the “RBNS R-value” (protein concentration: 250 nM) came to 0.875, the “RBNS R-value” (protein concentration: 500 nM) is 0.813 and the “RBNS R-value” (protein concentration: 1000 nM) was found to be 0.832.

Consider UGAUGU, for which the “RBNS R-value” by setting is: (protein concentration: 250 nM) 2.5; (protein concentration: 500 nM) 2.78; (protein concentration: 1000 nM) 2.1.

Take AAUUGA: the “RBNS R-value” by setting is: (protein concentration: 250 nM) 1.37; (protein concentration: 500 nM) 1.52; (protein concentration: 1000 nM) 1.31.

As to AUAAUG, the “RBNS R-value” by setting is: (protein concentration: 250 nM) 0.87; (protein concentration: 500 nM) 0.985; (protein concentration: 1000 nM) 0.875.

Turning to CCCAGG, the “RBNS R-value” (protein concentration: 250 nM) was 1.27, the “RBNS R-value” (protein concentration: 500 nM) stood at 1.21 and the “RBNS R-value” (protein concentration: 1000 nM) came out at 1.27.

As for GAUGGU, the “RBNS R-value” stood at 1.18 (protein concentration: 250 nM), 1.23 (protein concentration: 500 nM) and 1.13 (protein concentration: 1000 nM).

On to CAUUUC, for which the “RBNS R-value” was determined as 0.964 (protein concentration: 250 nM), 0.947 (protein concentration: 500 nM) and 0.999 (protein concentration: 1000 nM).

Consider AACGUG, for which the “RBNS R-value” runs as follows: (protein concentration: 250 nM) 0.922; (protein concentration: 500 nM) 0.984; (protein concentration: 1000 nM) 0.974.

For the sequence GAUGAA, the “RBNS R-value” came out at 1.88 (protein concentration: 250 nM), 2 (protein concentration: 500 nM) and 1.59 (protein concentration: 1000 nM).

For the sequence GUAAUA, the “RBNS R-value” reads like this: (protein concentration: 250 nM) 0.77; (protein concentration: 500 nM) 0.864; (protein concentration: 1000 nM) 0.803.

On to GCGGUA, for which the “RBNS R-value” is, setting by setting: (protein concentration: 250 nM) 0.985; (protein concentration: 500 nM) 0.954; (protein concentration: 1000 nM) 1.

As for UACCGC, the “RBNS R-value” was 0.938 (protein concentration: 250 nM), 0.867 (protein concentration: 500 nM) and 0.916 (protein concentration: 1000 nM).

For the sequence GUUGAC, the “RBNS R-value” runs as follows: (protein concentration: 250 nM) 1.01; (protein concentration: 500 nM) 0.99; (protein concentration: 1000 nM) 1.02.

For CGGGGA, the “RBNS R-value” (protein concentration: 250 nM) came out at 1.15, the “RBNS R-value” (protein concentration: 500 nM) came out at 1.1 and the “RBNS R-value” (protein concentration: 1000 nM) turned out to be 1.16.

On to CCCGAG, for which the “RBNS R-value” is 1.66 (protein concentration: 250 nM), 1.29 (protein concentration: 500 nM) and 1.45 (protein concentration: 1000 nM).

Regarding UAAAUA, the “RBNS R-value” (protein concentration: 250 nM) came out at 0.769, the “RBNS R-value” (protein concentration: 500 nM) is 0.893 and the “RBNS R-value” (protein concentration: 1000 nM) was found to be 0.797.

On to AAUGCG, for which the “RBNS R-value” by setting is: (protein concentration: 250 nM) 0.939; (protein concentration: 500 nM) 0.968; (protein concentration: 1000 nM) 0.95.

UUUAAG: the “RBNS R-value” was determined as 0.833 (protein concentration: 250 nM), 0.879 (protein concentration: 500 nM) and 0.837 (protein concentration: 1000 nM).

Turning to GAUGUA, the “RBNS R-value” is, setting by setting: (protein concentration: 250 nM) 1.25; (protein concentration: 500 nM) 1.39; (protein concentration: 1000 nM) 1.2.

Consider AGUGAC, for which the “RBNS R-value” stood at 1.02 (protein concentration: 250 nM), 1.05 (protein concentration: 500 nM) and 1.03 (protein concentration: 1000 nM).

For GCCUGG, the “RBNS R-value” runs as follows: (protein concentration: 250 nM) 1.12; (protein concentration: 500 nM) 1.05; (protein concentration: 1000 nM) 1.15.

Turning to UGAUCA, the “RBNS R-value” reads like this: (protein concentration: 250 nM) 1.2; (protein concentration: 500 nM) 1.26; (protein concentration: 1000 nM) 1.17.

Take AACCCC: the “RBNS R-value” runs as follows: (protein concentration: 250 nM) 1.11; (protein concentration: 500 nM) 1.05; (protein concentration: 1000 nM) 1.08.

For UGACCG, the “RBNS R-value” runs as follows: (protein concentration: 250 nM) 1.04; (protein concentration: 500 nM) 1.02; (protein concentration: 1000 nM) 1.07.

Consider GGUGAG, for which the “RBNS R-value” (protein concentration: 250 nM) was 1.02, the “RBNS R-value” (protein concentration: 500 nM) is 1.02 and the “RBNS R-value” (protein concentration: 1000 nM) was found to be 1.02.

Turning to AAAAAC, the “RBNS R-value” reads like this: (protein concentration: 250 nM) 1.13; (protein concentration: 500 nM) 1.3; (protein concentration: 1000 nM) 1.2.

On to GAUAAC, for which the “RBNS R-value” is, setting by setting: (protein concentration: 250 nM) 1.16; (protein concentration: 500 nM) 1.26; (protein concentration: 1000 nM) 1.15.

As to GAUCGU, the “RBNS R-value” runs as follows: (protein concentration: 250 nM) 0.85; (protein concentration: 500 nM) 0.817; (protein concentration: 1000 nM) 0.886.

Regarding AAAAAG, the “RBNS R-value” (protein concentration: 250 nM) turned out to be 1.2, the “RBNS R-value” (protein concentration: 500 nM) worked out at 1.37 and the “RBNS R-value” (protein concentration: 1000 nM) amounted to 1.29.

Consider CCGAUG, for which the “RBNS R-value” (protein concentration: 250 nM) is 1.38, the “RBNS R-value” (protein concentration: 500 nM) was 1.35 and the “RBNS R-value” (protein concentration: 1000 nM) is 1.29.

With UUGGGU, the “RBNS R-value” was determined as 0.975 (protein concentration: 250 nM), 0.933 (protein concentration: 500 nM) and 0.982 (protein concentration: 1000 nM).

Turning to ACCCGC, the “RBNS R-value” is, setting by setting: (protein concentration: 250 nM) 1.29; (protein concentration: 500 nM) 1.17; (protein concentration: 1000 nM) 1.23.

In the case of CUAGAG, the “RBNS R-value” (protein concentration: 250 nM) amounted to 1.1, the “RBNS R-value” (protein concentration: 500 nM) was determined as 1.1 and the “RBNS R-value” (protein concentration: 1000 nM) was found to be 1.09.

As to UGCUAC, the “RBNS R-value” came out at 0.931 (protein concentration: 250 nM), 0.87 (protein concentration: 500 nM) and 0.895 (protein concentration: 1000 nM).

For UGAUUU, the “RBNS R-value” came out at 3 (protein concentration: 250 nM), 3.23 (protein concentration: 500 nM) and 2.3 (protein concentration: 1000 nM).

Turning to GGGACU, the “RBNS R-value” by setting is: (protein concentration: 250 nM) 1; (protein concentration: 500 nM) 0.984; (protein concentration: 1000 nM) 1.02.

GAUUCU: the “RBNS R-value” is, setting by setting: (protein concentration: 250 nM) 1.53; (protein concentration: 500 nM) 1.6; (protein concentration: 1000 nM) 1.33.

GACACU: the “RBNS R-value” (protein concentration: 250 nM) came out at 1.2, the “RBNS R-value” (protein concentration: 500 nM) stood at 1.19 and the “RBNS R-value” (protein concentration: 1000 nM) is 1.14.

For CAAUGC, the “RBNS R-value” (protein concentration: 250 nM) was 0.943, the “RBNS R-value” (protein concentration: 500 nM) is 0.936 and the “RBNS R-value” (protein concentration: 1000 nM) came out at 0.955.

Take CGAAAA: the “RBNS R-value” by setting is: (protein concentration: 250 nM) 1.17; (protein concentration: 500 nM) 1.28; (protein concentration: 1000 nM) 1.23.

Consider CAUAAU, for which the “RBNS R-value” reads like this: (protein concentration: 250 nM) 0.76; (protein concentration: 500 nM) 0.795; (protein concentration: 1000 nM) 0.73.

For CGAGAG, the “RBNS R-value” (protein concentration: 250 nM) came out at 1.29, the “RBNS R-value” (protein concentration: 500 nM) was 1.22 and the “RBNS R-value” (protein concentration: 1000 nM) amounted to 1.27.

As to CGGUCA, the “RBNS R-value” was determined as 0.933 (protein concentration: 250 nM), 0.898 (protein concentration: 500 nM) and 0.979 (protein concentration: 1000 nM).

With ACACCU, the “RBNS R-value” by setting is: (protein concentration: 250 nM) 1.23; (protein concentration: 500 nM) 1.16; (protein concentration: 1000 nM) 1.12.

In the case of CGAUAC, the “RBNS R-value” (protein concentration: 250 nM) amounted to 1.04, the “RBNS R-value” (protein concentration: 500 nM) worked out at 1.03 and the “RBNS R-value” (protein concentration: 1000 nM) came to 1.02.

GAUUAG: the “RBNS R-value” (protein concentration: 250 nM) was determined as 1.3, the “RBNS R-value” (protein concentration: 500 nM) is 1.4 and the “RBNS R-value” (protein concentration: 1000 nM) worked out at 1.25.

Turning to GCGCGA, the “RBNS R-value” reads like this: (protein concentration: 250 nM) 1.1; (protein concentration: 500 nM) 1.12; (protein concentration: 1000 nM) 1.11.
